The whole screen tested about 65,000 compounds, of which about 320 (0.49%) were called active. This is one part of a sample in which actives are shown more often than they occur.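 Rule for the calls: active = top-ranked compounds by inhibition in the single 10 µM screen, taking a fixed number of the strongest; inactive = the rest, inconclusive results apart.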
System: phosphomevalonate kinase (Streptococcus pneumoniae D39)
Assay: S. pneumoniae PMK inhibitors, primary screen, biochemical, mevalonate pathway, pilot trial included (AID 539);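 note: 0% = full reaction with DMSO carrier and 100% = background rate without enzyme reaction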
Conditions: purified PMK, PK/LDH-coupled NADH absorbance 340 nm, at 10 µM, stronger effect = higher value
[1] = measured here: pilot screen replicates

| Structure (SMILES) | inhibition | inhibition [1] |
| --- | --- | --- |
| O=C(Cn1nc(Cc2cccnc2)c2ccccc2c1=O)NCC1COc2ccccc2O1 (stereo unspecified) | 7% (inactive) |  |
| COc1ccccc1NC(=O)CN1CCN(S(=O)(=O)c2ccc(Br)cc2)CC1 | 5% (inactive) |  |
| Cc1ccc(C(=O)NC2CC(C)(C)NC(C)(C)C2)c(C)c1 | 1% (inactive) |  |
| CCOc1ccc(CNC(=O)C2CCC(=O)N2C2CCCC2)cc1OC (stereo unspecified) | 11% (inactive) |  |
| Cc1nc2nc[nH]n2c(=O)c1NC(=O)c1cccc(OCC(C)C)c1 | 12% (inactive) |  |
| COc1ccc(C2C(C(=O)Nc3ccccc3OC)=C(C)Nc3nnnn32)c(OC)c1 (stereo unspecified) | 8% (inactive) |  |
| Clc1ccc(Cn2ncc3c(NCc4cccnc4)ncnc32)cc1 | 9% (inactive) | 1.5% |
| c1ccc(CCN2CN=C(Nc3nc4ccccc4o3)NC2)cc1 | 7% (inactive) |  |
| OCc1nc(CO)n(Cc2ccccc2)n1 | 14% (inactive) | 1% |
| CCOC(=O)N1CCC(NC(=O)Cc2cn(C)c3ccccc23)CC1 | 5% (inactive) |  |
| Cn1c(=O)c2c(nc(N3CCCCCC3)n2CC(O)COc2ccc(Cl)cc2)n(C)c1=O (stereo unspecified) | 7% (inactive) |  |
| O=C(Nc1ccc(S(=O)(=O)N2CCCC2)cc1Cl)C1=COCCO1 | 14% (inactive) |  |
| Cc1ccccc1C(=O)Nc1cccc(-c2nnc(SCC(=O)O)n2C)c1 | 7% (inactive) |  |
| CCc1nnc(NC(=O)CSc2nc3c(c(=O)n2-c2ccccc2OC)SCC3)s1 | 0% (inactive) |  |
| CCOCCCN1C(=O)CN(C2CCCCC2)C(=O)C1c1ccc(OCC)c(OC)c1 (stereo unspecified) | 29% (active) |  |
| CCC(CC)C(=O)Nc1cccc(C(=O)N2CCCC2)c1 | 4% (inactive) |  |
| CC1CCc2c(sc(NC(=O)c3ccc(Cn4cc(Br)cn4)o3)c2C(N)=O)C1 (stereo unspecified) | 0% (inactive) |  |
| CCn1ncc(Br)c1C(=O)Nc1cc(C)ccc1F | 6% (inactive) |  |
| CCOC(=O)CNC(=O)c1nn(-c2cccc(OC)c2)c(=O)c2ccccc12 | 10% (inactive) |  |
| Cc1cc2c(=O)n(C)c(SCC(=O)c3cc4ccccc4o3)nc2s1 | 1% (inactive) |  |
| CCc1nnc(NC(=O)c2cccs2)s1 | 35% (active) |  |
| N=c1c2c3c(sc2ncn1N)CCCCC3 | 17% (inactive) |  |
| N#Cc1ccccc1-n1c(N)c(C(=O)N2CCCC2)sc1=S | 4% (inactive) |  |
| COC(=O)c1ccc(Oc2nc(Nc3ccc(F)cc3)nc(N3CCCC3)n2)cc1 | 4% (inactive) |  |
| CCOC(=O)c1nnn(-c2nc(OC)nc(N(C)C)n2)c1-c1ccccc1 | 17% (inactive) |  |

| Structure (SMILES) | inhibition | inhibition [1] |
| --- | --- | --- |
| COc1ccc2[nH]c3ccc(OC)cc3c2c1 | 6% (inactive) |  |
| CCC1CCCCN1CCNC(=O)c1[nH]c(C)c(C(C)=O)c1C (stereo unspecified) | 1% (inactive) |  |
| Cn1c(=O)[nH]c(=O)c2c1nc(Br)n2CCCCSc1nc2ccccc2o1 | 8% (inactive) |  |
| O=C(O)CCN1C(=O)CC2(CCCCC2)C1=O | 12% (inactive) |  |
| COC(=O)CSc1nc(C2CC2)nc2ccccc12 | 15% (inactive) |  |
| CC(=O)C1C(c2ccc(Cl)cc2)NC(=O)NC1(O)C(F)(F)F (stereo unspecified) | 7% (inactive) |  |
| COc1ccc(C(c2nnnn2C2CCCCC2)N2CCN(c3ccccc3F)CC2)cc1 (stereo unspecified) | 3% (inactive) |  |
| CCOC(=O)c1cccc(NC(=O)CN(c2ccc(C)cc2)S(=O)(=O)c2c(C)noc2C)c1 | 13% (inactive) |  |
| c1cnc(NC2C3CC4CC(C3)CC2C4)nc1 (stereo unspecified) | 7% (inactive) |  |
| O=C1c2ccccc2C(=O)N1c1ccccc1S(=O)C(F)(F)F (stereo unspecified) | 12% (inactive) |  |
| CCN(CC)S(=O)(=O)N1CCC(C(=O)NC(C)CCc2ccccc2)CC1 (stereo unspecified) | 10% (inactive) |  |
| NC(=O)C1CCN(C(=O)c2ccc(C(F)(F)F)cc2)CC1 | 12% (inactive) |  |
| Cc1cc(NC(=O)Cn2nc(C(F)(F)F)c3c2CCCC3)no1 | 3% (inactive) |  |
| c1csc(-c2nc(-c3ccncc3)no2)c1 | 0% (inactive) |  |
| COc1ccc(CCNC(=O)CCCCn2c(=O)[nH]c3ccccc3c2=O)cc1OC | 9% (inactive) |  |
| O=C(c1ccco1)N1CCN(C(=O)C2CC(c3ccc(Cl)c(Cl)c3)=NO2)CC1 (stereo unspecified) | 10% (inactive) |  |
| Cc1ccc(-c2ccc(=O)n(CC(=O)NCCCN3CCCCC3)n2)cc1 | 18% (inactive) |  |
| COc1ccccc1N1CCN(c2nc3ccccc3n3nnnc23)CC1 | 7% (inactive) |  |
| Fc1c(F)c(C(F)(F)F)c(F)c(F)c1N1CCN(c2ccc3nnc(C(F)(F)F)n3n2)CC1 | 0% (inactive) |  |
| Cc1ccccc1-n1nnc2c(=O)oc3ccccc3c21 | 10% (inactive) | 4% |
| CCCCNc1nc2c(c(=O)n(C)c(=O)n2C)n1Cc1cccc(OC)c1 | 0% (inactive) |  |
| CCOc1ccc2[nH]c(=O)c(CN(CCCO)C(C)=O)cc2c1 | 20% (inactive) |  |
| COc1ccc(OC)c2[nH]c(=O)c(CCNC(=O)C(C)(C)C)cc12 | 7% (inactive) |  |
| Cc1ccc(S(=O)(=O)N2CCN(C(=O)CCC(=O)NC3CCCc4ccccc43)CC2)cc1 (stereo unspecified) | 21% (inactive) |  |
| c1ccc(CCn2nnnc2CN2CCN(C3CCCC3)CC2)cc1 | 0% (inactive) | 0.5% |

| Structure (SMILES) | inhibition | inhibition [1] |
| --- | --- | --- |
| CCOC(=O)CSC1=C(C#N)C(c2sccc2C)CC(=O)N1 (stereo unspecified) | 6% (inactive) |  |
| COC(=O)[C@H](C(C)C)n1c(C)c(C(C)=O)c(C(C)=O)c1C | 20% (inactive) |  |
| Cn1c(SCC(=O)N2CCOCC2)nnc1-c1ccc(NC(=O)c2ccccc2F)cc1 | 40% (active) |  |
| COc1cc(C2C(C(=O)c3sc(C)nc3C)=C(O)C(=O)N2CCN(C)C)cc(OC)c1OC (stereo unspecified) | 17% (inactive) |  |
| Cc1ccc(C)c(NC(=O)C2CCCN2C(=O)OC(C)(C)C)c1 (stereo unspecified) | 0% (inactive) |  |
| COC(=O)c1cc(OC)c(OC)cc1NC(=O)C1CCCO1 (stereo unspecified) | 12% (inactive) |  |
| COc1cc2[nH]c(=O)n(CCC(=O)NC3CCN(Cc4ccccc4)CC3)c(=O)c2cc1OC | 27% (active) |  |
| COc1ccccc1NC(=O)C1=C(C)Nc2ncnn2C1c1ccc(C)o1 (stereo unspecified) | 3% (inactive) | 2.5% |
| CCc1nnc(NC(=O)CCC(=O)O)s1 | 0% (inactive) |  |
| Cc1nn2c3cc(N4CCOCC4)ccc3nc2c2ccccc12 | 0% (inactive) |  |
| CC(C)CCn1c(CN(C)Cc2ccccc2)nc2c1c(=O)n(C)c(=O)n2C | 12% (inactive) |  |
| CCOC(=O)N1CCC(NC(=O)CCc2cn(C)c3ccccc23)CC1 | 30% (active) |  |
| Cn1c(SCC(=O)Nc2cccc(O)c2)nnc1-c1ccc(S(=O)(=O)N2CCOCC2)cc1 | 0% (inactive) |  |
| CCOc1ccc(CNC(=O)C2CC(=O)N(C3CCCC3)C2)cc1OC (stereo unspecified) | 8% (inactive) |  |
| O=C(NCCCN1CCCCCC1)C1CC(=O)N(C2CCCC2)C1 (stereo unspecified) | 12% (inactive) |  |
| O=C(NC1CCN(Cc2ccccc2)CC1)c1ccccc1F | 0% (inactive) |  |
| C1=C(CCNc2ncnc3c2cnn3-c2ccccc2)CCCC1 | 8% (inactive) | 0.5% |
| Cc1ccccc1CN1CCN(C(=O)c2cccc(F)c2)CC1 | 0% (inactive) | 2% |
| Cc1ccccc1Cn1c(=O)[nH]c2ccccc21 | 15% (inactive) |  |
| Cc1ccc(C)n1C(Cc1ccccc1)C(=O)O (stereo unspecified) | 7% (inactive) |  |
| CCCN(c1ccc(C(C)C)cc1)S(=O)(=O)c1c(C)[nH]c(=O)[nH]c1=O | 8% (inactive) |  |
| CCCc1nnc(NC(=O)CN2C(=O)c3ccccc3S2(=O)=O)s1 | 4% (inactive) |  |
| Cc1cc(NC(=O)c2cccc(N3C(=O)CCC3=O)c2)no1 | 11% (inactive) |  |
| CC(C)C(c1nnnn1Cc1ccccc1)N1CCC(C(N)=O)CC1 (stereo unspecified) | 10% (inactive) |  |
| CCOC(=O)N1CCC(NC(=O)COc2cc(=O)n(C)c3ccccc23)CC1 | 7% (inactive) |  |

| Structure (SMILES) | inhibition | inhibition [1] |
| --- | --- | --- |
| CCc1ccccc1NC(=O)c1cccs1 | 7% (inactive) |  |
| O=S(=O)(O)CCN1CCOCC1 | 13% (inactive) |  |
| CCOc1cc(CO)ccc1OCC(=O)N1CCCCC1 | 9% (inactive) |  |
| COc1ccc(CCn2nnnc2C(c2ccccc2)N2CCN(C)CC2)cc1OC (stereo unspecified) | 18% (inactive) |  |
| CCOC(=O)CSc1nc2c(c(=O)n(Cc3ccccc3Cl)c(=O)n2C)n1C | 5% (inactive) |  |
| CCOC(=O)Cc1csc(NC(=O)C(C)(C)C)n1 | 4% (inactive) |  |
| CCOc1cc2[nH]c(=S)n(CCCN3CCCC3=O)c(=O)c2cc1OCC | 14% (inactive) |  |
| C#CCN1CC(C)/C(=N/O)CC1C (stereo unspecified) | 7% (inactive) |  |
| CCOC(=O)c1c(C)oc2ccc(OCC(=O)N(CC)CC)cc12 | 2% (inactive) | 2.5% |
| COCCNC(=O)C(C#N)c1nc2ccccc2nc1N1CCN(Cc2ccc3c(c2)OCO3)CC1 (stereo unspecified) | 2% (inactive) |  |
| COc1ccc(NC(=O)C2CCCN(S(=O)(=O)c3cccc4cccnc34)C2)cc1 (stereo unspecified) | 8% (inactive) |  |
| CCN(CC)S(=O)(=O)c1cccc(C(=O)NCC(=O)OCC(=O)NCc2ccccc2)c1 | 0% (inactive) |  |
| CC(C)C(NC(=O)c1cccc(S(=O)(=O)N2CCOCC2)c1)C(=O)NCCc1ccccn1 (stereo unspecified) | 11% (inactive) |  |
| COC(=O)CCSc1nccn1Cc1ccccc1 | 0% (inactive) |  |
| CNC(=O)c1c(NC(=O)c2ccc(S(=O)(=O)N3CCOCC3)cc2)sc2c1CCC2 | 7% (inactive) |  |
| Cc1ccc(S(=O)(=O)N2CCOCC2)cc1C(=O)NCc1ccc(F)cc1 | 8% (inactive) |  |
| CCOC(=O)C1CCN(C(=O)C2CCN(S(=O)(=O)c3c(C)noc3C)CC2)CC1 | 11% (inactive) |  |
| CCc1nnc(NC(=O)CSc2nnc(COc3ccc(C#N)cc3)n2-c2ccccc2)s1 | 4% (inactive) |  |
| COc1ccc(OC)c2c1sc(=NC(=O)CN1C(=O)CCC1=O)n2C | 12% (inactive) |  |
| C=CCn1c(C)cc(C(=O)CN2C(=O)c3ccccc3C2=O)c1C | 13% (inactive) |  |
| Cc1ccsc1C(=O)OCC(=O)c1cc(C)n(CC2CCCO2)c1C (stereo unspecified) | 17% (inactive) |  |
| Nc1c(C(=O)NCc2ccccc2)nnn1Cc1cccc(Cl)c1 | 0% (inactive) |  |
| Cc1ccc(S(=O)(=O)N2CCC(N3CCCCCC3)CC2)cc1 | 0% (inactive) |  |

— PubChem BioAssay AID539 (SRMLSC, 2006)
